# Hits are enriched below; roughly 11% of the tested compounds scored in any of these assays.
# HEK293 tox: cytotoxic compounds in HEK 293 cells. HEK 293 viability, ATP luminescence (CellTiter-Glo), 48-72 h. Potency, µM (top dose mostly 115 µM), without a hit: at the top dose activity change, negative = cytotoxicity, usual class: inhibitors. hit rate 6.6% among 94,000. AID 1345083; also: nearly all actives have a fitted effect of over 60% in size
#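 Luminescence from cellular ATP, measured with CellTiter-Glo, indicates HEK 293 viability. Cells plated at 250 cells/well are treated with compound for 48 or 72 hr at 37 degree Celsius before reagent addition.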
# Luciferase inh: Photinus pyralis luciferase inhibition. P08659. Potency, µM (doses to about 115 µM), actives largely listed as inhibitors. purified P. pyralis luciferase, luminescence, biochemical. hit rate 2.5% among 76,000; also: nearly all actives have a fitted effect of over 65% in size
#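 Biochemical qHTS: compound (6-point titration) added to 10uM D-luciferin plus 10uM ATP in Tris acetate pH 7.5 buffer with Mg, Tween-20 and BSA, then purified enzyme at 10nM; light output imaged.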
# hNpr1 antagonist: blocks ANP-stimulated signaling of human Npr1 receptor. HEK293 hNpr1 GloSensor cGMP, ANP-stimulated luminescence. Potency, µM (top dose mostly 46.3 µM), inactives show top-dose activity change, negative = inhibition, most hits filed as inhibitors. hit rate 1.6% among 76,000. AID 1347048; calls by dose curve; also: nearly all actives have a fitted effect of over 60% in size
# Target sequence (P16066 whole entry, looked up): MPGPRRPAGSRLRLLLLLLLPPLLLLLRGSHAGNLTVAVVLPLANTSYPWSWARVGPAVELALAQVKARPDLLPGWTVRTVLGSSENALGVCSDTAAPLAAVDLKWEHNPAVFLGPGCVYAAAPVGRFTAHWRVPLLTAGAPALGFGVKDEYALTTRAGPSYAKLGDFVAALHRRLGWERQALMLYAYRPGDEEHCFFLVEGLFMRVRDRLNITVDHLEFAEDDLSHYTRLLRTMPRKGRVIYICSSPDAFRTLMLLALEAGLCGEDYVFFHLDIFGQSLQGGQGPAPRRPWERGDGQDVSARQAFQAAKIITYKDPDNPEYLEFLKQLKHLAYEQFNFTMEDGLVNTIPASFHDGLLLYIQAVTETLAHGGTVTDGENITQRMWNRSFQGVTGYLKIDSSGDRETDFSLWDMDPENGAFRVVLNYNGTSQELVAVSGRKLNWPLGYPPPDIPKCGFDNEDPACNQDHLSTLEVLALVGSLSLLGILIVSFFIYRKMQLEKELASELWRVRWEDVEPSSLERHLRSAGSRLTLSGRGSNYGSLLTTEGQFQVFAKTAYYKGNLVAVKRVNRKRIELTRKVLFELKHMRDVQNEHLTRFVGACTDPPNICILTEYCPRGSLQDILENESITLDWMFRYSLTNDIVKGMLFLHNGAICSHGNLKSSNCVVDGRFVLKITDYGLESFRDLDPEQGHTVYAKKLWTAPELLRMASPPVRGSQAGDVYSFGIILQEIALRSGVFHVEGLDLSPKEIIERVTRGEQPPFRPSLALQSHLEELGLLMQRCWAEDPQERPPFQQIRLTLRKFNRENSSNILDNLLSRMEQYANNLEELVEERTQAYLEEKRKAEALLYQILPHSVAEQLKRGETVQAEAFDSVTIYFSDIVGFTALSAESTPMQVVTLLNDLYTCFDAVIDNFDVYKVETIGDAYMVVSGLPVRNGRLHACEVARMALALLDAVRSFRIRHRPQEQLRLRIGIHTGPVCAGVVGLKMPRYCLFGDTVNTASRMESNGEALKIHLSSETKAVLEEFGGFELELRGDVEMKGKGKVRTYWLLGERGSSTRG
#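 HEK293 cells stably expressing human Npr1 and cGMP GloSensor pGS-40F, loaded 2 h with 2% GloSensor reagent, given compound 30 min at room temperature. Luminescence read before and 20 min after 0.1 nM hNppA.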
# 3T3 cytotox: cytotoxic compounds in NIH 3T3 cells | NIH 3T3 viability, CellTiter-Glo ATP luminescence, 48-72 h | hit rate 4.3% among 94,000 | Potency, µM (titrated, usually from 96.7 µM), inactives show at the highest dose activity change, negative = cytotoxicity, hits mostly inhibitors; also: nearly all actives have a fitted effect of over 55% in size
#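 First NIH 3T3 cells are plated at 400 cells/well; next compound is pinned in; then plates incubate 48 or 72 hr at 37 °C; finally CellTiter-Glo is added and luminescence read after 10 min.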
# Numbers without * were called inactive; i = inactive; ? = inconclusive; · = no result given; [ ] = another dose, or the depositor's remark. Unless noted, calls follow the shape of the dose curve; as a rule, active = well fitted curve in the direction sought with a large enough effect; inconclusive = small, poorly fitted or top-dose-only effect, or another doubt; inactive = no such curve, though single readings can be large; an effect the other way counts as inactive or inconclusive. % is scaled to controls: 0 for no effect and ±100 for the full control effect; potency is read from the fitted curve at half-maximal effect.
SMILES,HEK293 tox,Luciferase inh,hNpr1 antagonist,3T3 cytotox
Cc1cnccc1-c1ccc(NC(=O)NC2CC2)cc1,1.8%,?,2.1%,-6.0%
CCCNC(=O)N1CCN2C(=O)c3cc(-c4ccccc4F)ccc3NC(=O)[C@@H]2C1,100µM*,i,-1.8%[70.6 µM],?
CC(C)C(=O)Nc1ccc(C2(C(=O)NCc3ccc(F)c(Cl)c3)CCC2)cc1,79.4µM*,i,-2.4%,35.5µM*
Cc1ccccc1N(C)C1CN(Cc2ccc(C(F)(F)F)cc2)C1,100µM*,·,·,?
COC(=O)[C@@H]1Cc2c([nH]c3ccccc23)[C@H]2C[C@@H](NCCNC(C)=O)C[C@@H](c3ccc(-c4ccccc4)cc3)N21,39.8µM*,i,1.1%,?
COc1ccc(F)cc1-c1ccc(CN2CCC(NC(=O)Nc3ccc(Cl)cc3)C2)cc1 (stereo unspecified),12.6µM*,·,·,11.2µM*
O=C(c1ccccc1F)N1CCC2(CC1)CCN(CCc1ccccc1)c1ccccc1O2,?,i,-2.5%,?
CCc1ccc(CN2CCCC(CO)(Cc3ccc(F)cc3F)C2)cc1 (stereo unspecified),?,i,-0.9%,79.4µM*
Cc1ccc(NC(=O)N2CCC(CCNC(=O)C(C)C)CC2)cc1F,-6.3%,?,4.0%,-6.5%
c1ccc2c(c1)CC(n1ccnc1-c1cc3n(n1)CCCNC3)C2,79.4µM*,i,-15.7%,?
Oc1ccccc1CN1CCNc2cc(Nc3cccnc3)ncc2C1,63.1µM*,?,-7.0%[70.6 µM],?
Cc1ccc(O)c(CN2CC[C@@H](c3ccc4ccccc4c3)[C@H](O)C2)n1,44.7µM*,i,?,?
Cc1ncc2c(n1)CCCN(CC(=O)NCCC(C)C)C2=O,-8.0%,·,·,-9.3%
CCN(CC)C(=O)CCc1c(C)nn(-c2ccccc2)c1Oc1ccc(F)cc1F,?,i,-23.1%,?
O=C(NC1CCN(c2nc3ncccc3o2)C1)C1CCCC1 (stereo unspecified),i,·,·,2.4%[138 µM]
CN1CCN(CCNC(=O)c2ccc3c(c2)N(S(=O)(=O)c2ccccc2F)CC3)CC1,-22.4%,i,-3.1%,?
Cc1cccc(NC(=O)Nc2ccc(C)n(CC(=O)NC(C)C)c2=O)c1,?,7.08µM*,-2.1%,-23.5%
Cc1nn(-c2ccc(C(F)(F)F)cc2)c(C)c1[C@@H]1C=C[C@@H](NC(=O)Nc2cccc(C#N)c2)C1,?,7.08µM*,?,25.1µM*
CC(=O)N1CCN(c2nc(-c3c(C)noc3C)cc3c2cc(-c2ccccc2)n3C)CC1,?,i,-8.2%[70.6 µM],?
CC1Oc2ccc(NC(=O)c3cccs3)cc2CN(CCOc2ccccc2)C1=O (stereo unspecified),39.8µM*,i,-19.6%,?
COc1ccccc1C(=O)N1CCC(Cc2nc(-c3ccccc3)no2)CC1,?,i,?,?
COc1cccc(CN2CC(Oc3ccccc3C(=O)NCc3ccccc3)C2)c1,39.8µM*,i,-19.2%,35.5µM*
Cn1nc(C2CCCN2)c2c(C(=O)N3CCC(F)CC3)cc(C3CC3)nc21 (stereo unspecified),i,·,·,2.1%
COc1ccc(-c2ccnc(-c3nnc(C)n3CCN3CCOCC3)c2)cc1OC,-25.4%[172 µM],i,0.6%[70.6 µM],100µM*
CC(C)CN1CCCC(c2nc3ccc(F)cc3c(=O)[nH]2)C1 (stereo unspecified),25.1µM*,i,11.6%[70.6 µM],31.6µM*
SMILES,HEK293 tox,Luciferase inh,hNpr1 antagonist,3T3 cytotox
COc1ccc(-c2cccc(C(=O)N3CCC(NC(=O)C(C)(C)C)CC3)c2)nn1,2.3%,·,·,-2.7%
Clc1ccc(CNc2nc(-c3ccccc3)no2)cc1,?,15.8µM*,-30.4%,?
COc1ccc(NC(=O)[C@@H]2C[C@@H](c3ccc(F)cc3)N(Cc3ccccc3)C2)cc1,?,i,-19.2%[70.6 µM],-15.5%[138 µM]
O=C1[C@@H]2C[C@@H](O)CN2C2(CN(Cc3c[nH]c4ccccc34)C2)C(=O)N1Cc1cccc(Cl)c1,?,i,3.2%,?
CCN1c2cc(C(=O)N3CCN(c4cccc(C)c4)CC3)ccc2C(=O)N2CCCCC21 (stereo unspecified),?,i,-1.0%,?
Cc1cc(F)ccc1NC(=O)C1CCN(C(=O)c2ncn3c2COC(c2ccc(F)cc2)C3)CC1 (stereo unspecified),-6.8%,?,-0.6%,i

# Bioassay records (PubChem)
